# Assay outcomes: PubChem BioAssay, National Center for Advancing Translational Sciences (NCATS)
# 12-LOX inh – Primary qHTS assay for inhibitors of human arachidonate 12S-lipoxygenase (ALOX12): Round 2; purified 12hLO, xylenol orange hydroperoxide absorbance; Potency, µM (series often up to 108 µM), for inactives: at the top dose activity change, negative = inhibition, most hits filed as inhibitors; 580,000 tested, 1.1% active; AID 1671190, 2021
#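 Purified human 12hLO at 150 nM in 25 mM Hepes, 0.01% Triton X-100, pH 7.0, preincubated 15 min at room temperature with compound. Reaction started with 40 uM arachidonic acid, 30 min at room temperature. Hydroperoxide measured by Fe-xylenol orange, 573/405 nm absorbance ratio.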
# DT40 TDP1 no CPT – qHTS for Inhibitors of human tyrosyl-DNA phosphodiesterase 1 (TDP1): qHTS in cells in absence of CPT; 420,000 tested, 15% active; DT40 Tdp1-/- hTDP1 cells, no CPT, ATP luminescence, 48 h; Potency, µM (top dose mostly 46.2 µM), for the others: at the highest dose activity change, negative = growth inhibition, hits mostly inhibitors; note: nearly all actives have a fitted effect of over 55% in size
#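 Stably hTDP1-transfected Tdp1-null chicken DT40 cells were treated with library compounds minus camptothecin and grown for at least 48 hr at 37 °C, after which cellular ATP was quantified by luminescence.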
# RORg inh – qHTS for inhibitors of ROR gamma transcriptional activity; Drosophila S2 Gal4-RORgamma UAS-luciferase reporter, 20 h; AID 2551, 2010; Potency, µM (titrated, usually from 53.6 µM), without a hit: at the highest dose activity change, negative = inhibition, usual class: inhibitors; 310,000 tested, 5.4% active; note: nearly all actives have a fitted effect of over 60% in size
# Target sequence (P51450 whole entry, looked up, the tested form may be a part): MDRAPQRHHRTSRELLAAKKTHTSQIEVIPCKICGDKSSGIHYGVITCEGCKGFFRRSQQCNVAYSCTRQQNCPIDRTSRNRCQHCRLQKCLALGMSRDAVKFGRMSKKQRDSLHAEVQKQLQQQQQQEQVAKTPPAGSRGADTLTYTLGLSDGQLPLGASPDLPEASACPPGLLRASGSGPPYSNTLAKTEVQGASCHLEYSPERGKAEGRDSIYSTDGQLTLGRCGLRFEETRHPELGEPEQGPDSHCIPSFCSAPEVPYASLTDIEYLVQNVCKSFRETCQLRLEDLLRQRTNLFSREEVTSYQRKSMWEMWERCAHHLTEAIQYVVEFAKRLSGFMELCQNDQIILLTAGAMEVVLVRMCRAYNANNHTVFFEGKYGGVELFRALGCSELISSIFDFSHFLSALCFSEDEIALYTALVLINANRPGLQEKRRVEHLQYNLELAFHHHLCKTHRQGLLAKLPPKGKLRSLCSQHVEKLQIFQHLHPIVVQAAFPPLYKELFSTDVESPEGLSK
#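 Using a luciferase readout, inhibitors were identified by reduced reporter activity in Drosophila cells coexpressing a copper-inducible Gal4–ROR gamma fusion and UAS-driven Photinus luciferase, incubated 20 hr after 700 uM copper sulfate.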
# Gal4-VP16 FLuc – VP16 counterscreen qHTS for inhibitors of ROR gamma transcriptional activity. Drosophila S2 Gal4-VP16 UAS-luciferase, luminescence, 20 h. Potency, µM (titrated, usually from 53.6 µM), inactives show at the highest dose activity, negative = inhibition, usual class: inhibitors. 310,000 tested, 3.5% active;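 note: Gal4-VP16 expression switched on by copper sulfate through the metallothionein promoter; nearly all actives have a fitted effect of over 50% in size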
# DT40 TDP1 CPT – qHTS for Inhibitors of human tyrosyl-DNA phosphodiesterase 1 (TDP1): qHTS in cells in presence of CPT. chicken DT40 Tdp1-/-;hTDP1 cells + 20 nM CPT, ATP luminescence, 48 h. Potency, µM (titrated, usually from 46.2 µM), without a hit: at the top dose activity change, negative = growth inhibition, hits mostly inhibitors. 420,000 tested, 12% active. AID 686979, 2013; note: nearly all actives have a fitted effect of over 55% in size
#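 Cell growth measured by CellTiter-Glo luminescence after a minimum 48 h, 37 C compound exposure with 20 nM CPT in Tdp1-knockout DT40 cells stably expressing hTDP1, seeded 400/well; qHTS titration format.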
# ELG1 repair inh – qHTS screen for small molecules that inhibit ELG1-dependent DNA repair in human embryonic kidney (HEK293T) cells expressing luciferase-tagged ELG1; HEK293T ELG1-luciferase reporter, luminescence, 16 h; DNA damage induced by 5-fluorouridine; Potency, µM (top dose mostly 46.1 µM), inactives show top-dose activity change, negative = inhibition, hits mostly inhibitors; 330,000 tested, 2.3% active; note: nearly all actives have a fitted effect of over 55% in size
#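 HEK293T cells expressing luciferase-tagged ELG1 (2,000/well) received 5-Fluorouridine plus compound or DMSO for 16 hr at 37 °C. Luciferase was read by ONE-Glo luminescence after 30 min at room temperature.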
# Starred values were filed as active, the others as inactive; i = inactive; ? = inconclusive; nt = not tested or not shown; [ ] = another dose, or the depositor's remark. Compounds with a hit are over-represented: about 15% of the library has one in this group of screens. Calls come from the whole dose curve; as a rule, active = well fitted curve in the direction sought with a large enough effect; inconclusive = small, poorly fitted or top-dose-only effect, or another doubt; inactive = no such curve, though single readings can be large; an effect the other way counts as inactive or inconclusive. % is set by controls: 0 for no effect and ±100 for the full control effect; potency is the fitted concentration of half-maximal effect.
SMILES,12-LOX inh,DT40 TDP1 no CPT,RORg inh,Gal4-VP16 FLuc,DT40 TDP1 CPT,ELG1 repair inh
Cc1onc(-c2cnn(C)c2NCc2ccc(C#N)cc2)c1C(=O)NCC1CCOCC1,-16.8%[176 µM],nt,nt,nt,nt,nt
CCCCCc1ccc(-c2ccc(C(C)=O)cc2)cc1,-9.3%,nt,nt,nt,nt,nt
CCOc1cc(NC(=S)Nc2cccc(OC)c2)c(OCC)cc1NC(=O)c1ccc(C)cc1,0.0%,20.6µM*,7.94µM*,15.8µM*,?,-9.8%
O=c1oc2ccc(F)cc2cc1S(=O)(=O)N1CCc2ccccc2C1,4.4%,nt,nt,nt,nt,nt
N#Cc1ccc(F)c(Cn2cnc3ccccc3c2=O)c1,8.9%,nt,nt,nt,nt,nt
CCCn1c(NC(=O)C2CCN(C(=O)c3ccc(F)cc3)CC2)nc2ccccc21,i,?,7.08µM*,8.91µM*,18.4µM*,?
CCCn1c(NC(=O)COc2ccc(C)cc2)nc2ccccc21,5.8%,nt,nt,nt,nt,nt
COc1ccc(CCNC(=O)C2CCC(=O)N(CC3CCCCC3)C2)cc1 (centres undefined),0.2%,-5.0%,nt,nt,?,-8.6%
Cc1sc2ncnc(N3CCC(C(=O)Nc4nc(-c5cccs5)cs4)CC3)c2c1C,-5.5%,8.2µM*,nt,nt,10.3µM*,14.5%
O=C(Nc1ccc(Nc2ccccc2)cc1)c1ccc(Br)cc1,0.0%,-19.7%,?,?,?,-1.8%
COc1ccc(NC(=O)c2cc(N3C(=O)C4C5CCC(C5)C4C3=O)ccc2Cl)c(OC)c1 (centres undefined),2.1%,-57.4%,3.6%,-2.9%,?,?
O=C1c2ccccc2NC(c2ccccc2OCc2ccccc2)N1Cc1ccco1 (centres undefined),nt,10µM*,nt,nt,11.2µM*,nt
COc1ccc(C(=O)N2CCN(C3CCC(c4ccccc4)CC3)CC2)cc1OC (centres undefined),-24.0%,14.6µM*,0.8%,-6.8%,20.6µM*,?
CCCc1c(C(=O)N/N=C/c2ccc(C)s2)nnn1-c1nonc1N,-6.6%,20.6%,1µM*,2.82µM*,6.6%,20.4%
Cc1cnc(-c2ccncc2)n1C1CCN(C(=O)Cc2ccccc2)CC1,28.0%,nt,nt,nt,nt,nt
Cc1ccsc1C(=O)N1CCCC(CO)(Cc2ccccc2)C1 (centres undefined),-8.2%,-24.4%,?,-5.0%,?,-3.7%
Brc1ccc(-c2nnc(-c3ccccc3)c(N3CCSCC3)n2)cc1,0.0%,25.9µM*,6.1%,5.9%,?,?
OCc1cc(CC2(NCc3ccc(CO)o3)COC2)no1,6.1%[176 µM],nt,nt,nt,nt,nt
CC(C(=O)NNS(=O)(=O)c1cccc(C(F)(F)F)c1)n1nnc(N2CCOCC2)n1 (centres undefined),3.55µM*,-14.9%,-0.1%,-9.2%,-3.3%,-9.7%
CC(C(=O)N(C)CC(=O)Nc1ccccc1C(F)(F)F)N(C)Cc1cccc(F)c1 (centres undefined),-36.6%,nt,nt,nt,nt,nt
COc1ccc(-c2nnc(SCC(=O)c3[nH]c(C)c(C(C)=O)c3C)o2)cc1,0.0%,18.4µM*,6.4%,-8.6%,13µM*,?
CC(C)(C)C(=O)NNc1nc(-c2ccccc2)c2cc(Br)ccc2n1,?,13µM*,-17.9%,4.2%,16.4µM*,0.6%
CCOc1cc(NC(=O)c2ccccc2OC)c(OCC)cc1NC(=O)c1ccccc1,21.1%,?,27.0%,-15.7%,?,-5.6%
CCCCc1c(CCC)c(=N)c2ccccc2n1C,?,5.17µM*,21.0%,-29.6%,23.1µM*,?
COCCC1CN(Cc2nc(-c3cccc(C(F)(F)F)c3)oc2C)CCO1 (centres undefined),40.9%,nt,nt,nt,nt,nt
SMILES,12-LOX inh,DT40 TDP1 no CPT,RORg inh,Gal4-VP16 FLuc,DT40 TDP1 CPT,ELG1 repair inh
CC(=O)c1c(C)[nH]c(C(=O)COC(=O)C2(C)CC2(Cl)Cl)c1C (centres undefined),172.1%,20.6µM*,nt,nt,18.4µM*,?
C/C(CC(=O)c1ccccc1)=N\NC(=O)CC#N,1.8%,3.6%,3.98µM*,?,-3.1%,13.7%
CCOC(=O)c1ccc(NC(=O)c2ccnn2C)cc1,0.0%,2.8%,nt,nt,1.5%,nt
Nc1nc(-c2ccccc2)[nH]c(=O)c1N,22.5%,?,38.3%,-0.2%,25.9µM*,-3.5%
COc1ccc(-c2noc(CSc3nnc(-c4ccncc4)n3-c3ccc(OC)cc3)n2)cc1,-10.4%,?,nt,nt,23.1µM*,nt
O=c1c2ccccc2nc(-c2ccco2)n1Cc1ccccc1,?,?,19.4%,?,?,nt
Cc1cc(C(=O)N/N=C/c2ccc(Cl)c([N+](=O)[O-])c2)c(C)n1-c1ccc(F)cc1,10.1%,14.6µM*,?,-9.9%,23.1µM*,?
O=C(/C=C/c1cccs1)Oc1ccc2oc3ccccc3c2c1,-4.2%,nt,nt,nt,nt,nt
Cc1ccsc1/C=N/NC(=O)c1nnn(-c2nonc2N)c1-c1ccccc1,1.2%,-4.2%,7.08µM*,20µM*,-23.6%,?
COc1ccc(-c2c(C)c3ccc(OC(C)=O)cc3oc2=O)cc1,-15.6%,nt,nt,nt,nt,nt
COc1ccc(Oc2coc3cc(OC(=O)N4CCOCC4)ccc3c2=O)cc1,7.7%,?,21.0%,-13.5%,16.4µM*,?
COc1ccc(C2/C=C\CN(S(=O)(=O)c3ccc(C)cc3)C(Cc3ccccc3)C(=O)N2Cc2ccc(F)cc2)cc1 (centres undefined),nt,nt,10µM*,-10.6%,nt,nt
O=C(NCCSc1ncc(-c2ccc(F)cc2)[nH]1)c1ccco1,-13.1%,?,nt,nt,?,13.9%
COc1ccc(C(=O)CC(=O)c2ccccc2)cc1,0.0%,?,nt,nt,-16.6%,nt
CCN1CCN(CCCNC(=O)c2ccc3c(c2)NC(=O)/C(=C\c2cccc(C)c2)S3)CC1,?,?,?,?,16.4µM*,-29.0%
COc1ccc(/C=N/Nc2nncc3ccccc23)c(OC)c1,1.8%,?,4.47µM*,22.4µM*,25.9µM*,?
O=C1C=CC2(C=C1)O[C@H](Cc1ccccc1)[C@@H](Cc1ccccc1)O2,0.1%,0.651µM*,nt,nt,1.03µM*,nt
COc1ccc(C(=O)NC2CCCCCC2)cc1S(=O)(=O)Nc1ccc(Br)cc1,0.0%,?,15.3%,0.0%,1.0%,28.6%
COc1ccc2c(C(=O)CCl)c[nH]c2c1,0.0%,3.26µM*,?,17.8µM*,2.59µM*,?
Cc1ccc(C)c(S(=O)(=O)N2CCN(C(=O)C3CC3C)CC2)c1 (centres undefined),-4.9%,-27.7%,nt,nt,-12.1%,0.1%
Nc1ccc(C#Cc2c(-c3ccsc3)oc3ccc(N4CCOCC4)cc23)cc1,-2.6%,?,nt,nt,?,nt
Cc1ccc(C)c(N2CCN(C(=O)c3ccc(CS(=O)Cc4cccc(Cl)c4)o3)CC2)c1 (centres undefined),6.9%,-14.0%,-13.4%,-7.5%,?,-22.8%
COc1ccc(C2C=C(c3ccc(C)c(C)c3)Nc3ncnn32)c(OC)c1OC (centres undefined),7.4%,5.17µM*,?,-1.6%,8.2µM*,?
